Results with a measured potency or affinity are listed apart. Activity calls are given as the source filed them.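 Rule for the calls: active = signal drop whose fitted half-maximal concentration is at most twice the top valid dose, in every test run; inconclusive = mixed calls across runs, poor fit, or flat 30 to 70% inhibition; inactive = wrong direction, flat within 30%, or potency beyond limit.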

A short description of the assay: RMG-1 ovarian cancer cell viability loss – cherry-pick, dose response (AID 687029).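 Note: cells exposed to compound for 96 hours.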 The conditions noted are these: RMG-1 viability, CellTiterGlo ATP luminescence, 96 h; series mostly up to 35 µM. For orientation: ATP-based viability assays read luminescence as a measure of living cells.
As to `C[C@@H]1CCCCO[C@H](CN(C)C(=O)Nc2ccc(C(F)(F)F)cc2)[C@H](C)CN([C@@H](C)CO)C(=O)c2cc(NS(=O)(=O)c3ccc(Cl)cc3)ccc2O1`, the compound was called inactive.

On to `C[C@H](O)C#Cc1cnc2c(c1)C(=O)N([C@H](C)CO)C[C@H](C)[C@H](CN(C)Cc1ccc(-c3ccccc3)cc1)O2`, for which the call was inactive.

Take `Cc1ccc(S(=O)(=O)N(C)C[C@@H]2Oc3cc(C#Cc4ccncc4)ccc3S(=O)(=O)N([C@@H](C)CO)C[C@H]2C)cc1`: the outcome was inactive.

Turning to `O=C(C[C@@H]1C[C@H]2c3cc(NC(=O)C4CCOCC4)ccc3O[C@H]2[C@H](CO)O1)NCc1ccc(Oc2ccccc2)cc1`, the compound was called inactive.

In the case of `C[C@@H]1CCCCO[C@@H](CN(C)Cc2ccc(C(F)(F)F)cc2)[C@H](C)CN([C@H](C)CO)C(=O)c2cc(NS(=O)(=O)c3ccc(Cl)cc3)ccc2O1`, the compound was classed as inactive.

With `Cc1ccc(S(=O)(=O)N(C)C[C@H]2OCCCC[C@@H](C)Oc3ccc(NS(=O)(=O)c4ccc(F)cc4)cc3C(=O)N([C@@H](C)CO)C[C@H]2C)cc1`, the outcome was inactive.

On to `C[C@@H]1CCCCO[C@H](CN(C)C(=O)Cc2ccccc2)[C@H](C)CN([C@@H](C)CO)C(=O)c2cc(NC(=O)Nc3ccc(C(F)(F)F)cc3)ccc2O1`, for which the call was inactive.

Take `Cc1ccc(S(=O)(=O)Nc2ccc3c(c2)C(=O)N([C@H](C)CO)C[C@H](C)[C@H](CN(C)C(=O)c2ccccc2)OCCCC[C@H](C)O3)cc1`: the compound was called inactive.

As to `COc1ccc(S(=O)(=O)Nc2ccc3c(c2)CC(=O)N([C@H](C)CO)C[C@H](C)[C@@H](CN(C)Cc2ccc(-c4ccccc4)cc2)O3)cc1`, the outcome was inactive.

As to `C[C@@H]1CCCCO[C@H](CN(C)S(=O)(=O)c2ccc(Cl)cc2)[C@@H](C)CN([C@@H](C)CO)C(=O)c2cc(NC(=O)CCC(F)(F)F)ccc2O1`, the call was inactive.

`Cc1ccc(S(=O)(=O)Nc2ccc3c(c2)C(=O)N([C@@H](C)CO)C[C@@H](C)[C@H](CN(C)Cc2ccc(Cl)c(Cl)c2)OCCCC[C@@H](C)O3)cc1`: the call was inactive.

On to `CN1c2ccc(-c3ccc(C#N)cc3)cc2[C@@H]2[C@@H](CCN2C(=O)NC2CCCCC2)[C@@H]1CO`, for which the outcome was inactive.

As to `C[C@H]1CCCCO[C@H](CN(C)C(=O)Nc2ccc(C(F)(F)F)cc2)[C@@H](C)CN([C@@H](C)CO)C(=O)c2cc(NC(=O)c3ccncc3)ccc2O1`, the compound was called inactive.

For `COc1ccccc1S(=O)(=O)N(C)C[C@@H]1Oc2cc(C#CCC3CCCC3)ccc2S(=O)(=O)N([C@@H](C)CO)C[C@@H]1C`, the call was inactive.

For `C[C@@H]1CN([C@H](C)CO)C(=O)c2cc(NC(=O)Nc3ccc(F)cc3)ccc2O[C@@H](C)CCCCO[C@H]1CN(C)C(=O)Nc1ccc(F)cc1`, the call was inactive.

As for `Cc1ccc(S(=O)(=O)N(C)C[C@H]2Oc3ccc(NC(=O)Nc4ccc(C(F)(F)F)cc4)cc3CC(=O)N([C@H](C)CO)C[C@@H]2C)cc1`, the compound was called inactive.

Take `CCCN(C)C[C@H]1OCCCC[C@@H](C)Oc2ccc(NC(=O)c3ccccc3)cc2C(=O)N([C@H](C)CO)C[C@H]1C`: the call was inactive.

For the compound `C[C@@H]1CN([C@H](C)CO)S(=O)(=O)c2ccc(C#Cc3ccncc3)cc2O[C@H]1CN(C)C(=O)Nc1ccc2c(c1)OCO2`, the call was inactive.

Consider `C[C@@H]1CN([C@H](C)CO)C(=O)c2cc(NC(=O)Nc3ccc(C(F)(F)F)cc3)ccc2O[C@@H](C)CCCCO[C@H]1CN(C)Cc1ccc(Cl)c(Cl)c1`, for which the call was inactive.

Regarding `C[C@H](CO)N1C[C@H](C)[C@H](CN(C)C(=O)NC2CCCCC2)OCCCC[C@H](C)Oc2ccc(NC(=O)Nc3ccc(C(F)(F)F)cc3)cc2C1=O`, the result was inactive.

With `C[C@@H]1CN([C@H](C)CO)C(=O)Cc2cc(NC(=O)Nc3ccc(F)cc3)ccc2O[C@@H]1CN(C)Cc1ccc(Cl)c(Cl)c1`, the compound was classed as inactive.

With `C[C@@H]1CN([C@@H](C)CO)C(=O)c2ccccc2-c2ccccc2CO[C@H]1CN(C)Cc1ccccc1C(F)(F)F`, the outcome was inactive.

Consider `Cc1ccc(S(=O)(=O)Nc2ccc3c(c2)C(=O)N([C@@H](C)CO)C[C@H](C)[C@@H](CN(C)C(=O)Nc2ccc(C(F)(F)F)cc2)OCCCC[C@H](C)O3)cc1`, for which the compound was classed as inactive.

In the case of `Cc1ccc(S(=O)(=O)N(C)C[C@@H]2Oc3c(NC(=O)c4ccc(-c5nccs5)cc4)cccc3C(=O)N([C@@H](C)CO)C[C@@H]2C)cc1`, the compound was called inactive.

For `C[C@@H]1CN([C@H](C)CO)C(=O)Cc2cc(NC(=O)Cc3ccccc3)ccc2O[C@@H]1CN(C)Cc1ccc(C(F)(F)F)cc1`, the call was inactive.

Take `C[C@H](CO)N1C[C@H](C)[C@H](CN(C)Cc2ccc(Cl)c(Cl)c2)Oc2c(NS(=O)(=O)c3ccc(Cl)cc3)cccc2C1=O`: the compound was classed as inactive.

Consider `C[C@@H]1CN([C@H](C)CO)C(=O)c2cc(NC(=O)c3ccncc3)ccc2O[C@@H](C)CCCCO[C@H]1CN(C)Cc1ccc(C(F)(F)F)cc1`, for which the compound was classed as inactive.

Take `C[C@@H]1CN([C@@H](C)CO)C(=O)c2cc(NS(=O)(=O)c3ccc(Cl)cc3)ccc2O[C@@H](C)CCCCO[C@H]1CN(C)Cc1ccc(C(F)(F)F)cc1`: the result was inactive.

For the compound `C[C@H]1CCCCO[C@@H](CN(C)C(=O)c2ccccc2)[C@@H](C)CN([C@@H](C)CO)C(=O)c2cc(NC(=O)Nc3ccc(C(F)(F)F)cc3)ccc2O1`, the compound was classed as inactive.

Turning to `C[C@@H]1CN([C@@H](C)CO)C(=O)c2cc(NS(=O)(=O)c3ccccc3)ccc2O[C@@H](C)CCCCO[C@@H]1CN(C)Cc1ccc(C(F)(F)F)cc1`, the outcome was inactive.

As for `C[C@@H]1CN([C@H](C)CO)C(=O)c2cc(NC(=O)Nc3ccccc3)ccc2O[C@@H](C)CCCCO[C@H]1CN(C)Cc1ccc(Cl)c(Cl)c1`, the call was inactive.

For `C[C@@H]1CCCCO[C@@H](CN(C)Cc2ccc(Cl)c(Cl)c2)[C@H](C)CN([C@@H](C)CO)C(=O)c2cc(NC(=O)Cc3ccccc3)ccc2O1`, the call was inactive.

With `C[C@H]1CCCCO[C@H](CN(C)S(=O)(=O)c2ccc(Cl)cc2)[C@@H](C)CN([C@@H](C)CO)C(=O)c2cc(NS(=O)(=O)c3ccc(Cl)cc3)ccc2O1`, the result was inactive.

In the case of `C[C@@H]1CN([C@@H](C)CO)C(=O)c2cc(NC(=O)c3ccccc3)ccc2O[C@@H](C)CCCCO[C@H]1CN(C)Cc1ccc(C(F)(F)F)cc1`, the result was inactive.

As for `C[C@@H]1CCCCO[C@H](CN(C)C)[C@H](C)CN([C@H](C)CO)C(=O)c2cc(NC(=O)Nc3cccc4ccccc34)ccc2O1`, the compound was called inactive.

For the compound `C[C@H](CO)N1C[C@H](C)[C@@H](CN(C)C(=O)NC2CCCCC2)Oc2cc(C#Cc3ccc(F)cc3)ccc2S1(=O)=O`, the call was inactive.

In the case of `C[C@H]1CCCCO[C@@H](CN(C)C(=O)Nc2ccc(C(F)(F)F)cc2)[C@@H](C)CN([C@@H](C)CO)C(=O)c2cc(NS(=O)(=O)c3cn(C)cn3)ccc2O1`, the outcome was inactive.

For `COc1ccccc1-c1ccc2c(c1)O[C@H](CN(C)Cc1ccc3c(c1)OCO3)[C@H](C)CN([C@@H](C)CO)S2(=O)=O`, the result was inactive.

`C[C@@H]1CCCCO[C@H](CN(C)C(=O)NC2CCCCC2)[C@@H](C)CN([C@@H](C)CO)C(=O)c2cc(NC(=O)Nc3ccc(C(F)(F)F)cc3)ccc2O1`: the compound was called inactive.

Consider `C[C@@H]1CN([C@@H](C)CO)C(=O)Cc2cc(NS(=O)(=O)c3ccc(F)cc3)ccc2O[C@H]1CN(C)Cc1ccc(Oc2ccccc2)cc1`, for which the outcome was inactive.

These data come from PubChem BioAssay.
